Source: PubChem (National Center for Advancing Translational Sciences (NCATS))
APE1 inh = qHTS Assay for Inhibitors of the Human Apurinic/apyrimidinic Endonuclease 1 (APE1); recombinant APE1, TAMRA/BHQ-2 abasic DNA cleavage fluorescence; DNA repair nuclease/redox regulator APEX1 (Homo sapiens), P27695; actives 0.35% (n = 350,000); Potency, µM (doses to about 65.8 µM), inactives show at the highest dose activity change, negative = inhibition, most hits filed as inhibitors;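 also: plate controls were vehicle for no effect and reference inhibitor for full effect; nearly all actives have a fitted effect of over 55% in size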
Target sequence (P27695 whole entry, looked up): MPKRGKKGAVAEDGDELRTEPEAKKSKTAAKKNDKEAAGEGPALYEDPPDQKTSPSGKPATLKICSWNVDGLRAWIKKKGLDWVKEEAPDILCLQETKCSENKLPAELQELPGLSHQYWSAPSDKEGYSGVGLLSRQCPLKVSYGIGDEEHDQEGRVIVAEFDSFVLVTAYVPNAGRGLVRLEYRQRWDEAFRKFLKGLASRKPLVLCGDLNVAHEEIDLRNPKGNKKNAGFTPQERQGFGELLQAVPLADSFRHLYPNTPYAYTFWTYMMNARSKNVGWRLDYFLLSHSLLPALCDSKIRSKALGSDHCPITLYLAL
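Quantitative HTS: incision of a TAMRA/BHQ-2 double-stranded substrate bearing a tetrahydrofuran abasic site by 0.75 nM APE1 raises fluorescence. Substrate 50 nM final, added after 15 min compound preincubation at room temperature; progress as third-minus-first kinetic read difference.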
RECQ1 inh-1 = qHTS Assay for Inhibitors of RecQ-Like Dna Helicase 1 (RECQ1) | actives 0.54% (n = 240,000) | Potency, µM (highest dose often 57.3 µM), inactives show at the highest dose activity, negative = inhibition, most hits filed as inhibitors | RECQ1 DNA unwinding, red fluorescence kinetic read | ATP-dependent DNA helicase Q1 (Homo sapiens), P46063;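 also: plate controls were vehicle for no effect and no enzyme for full effect; nearly all actives have a fitted effect of over 30% in size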
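RECQ1T1 50 nM; forked duplex (20 bp + 30-nt ss tails) 200 nM, ATP 2 mM final; pH 8.0, 2 mM MgCl2, 2.5 ug/ml poly(dI-dC); 15 min compound preincubation; discontinuous kinetic read over 2 h at RT.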
WRN helicase inh = qHTS for Inhibitors of WRN Helicase | WRN helicase unwinding, fluorescent forked duplex, kinetic | Potency, µM (doses to about 114 µM), inactives show at the top dose activity change, negative = inhibition, actives largely listed as inhibitors | actives 0.46% (n = 360,000) | AID 651768, 2012; also: % is scaled to controls: 0 for no effect and ±100 for the full control effect; nearly all actives have a fitted effect of over 55% in size
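Screening of the MLSMR collection measured strand separation of a quenched forked DNA duplex (100 nM) by 20 nM WRN with 2 mM ATP, all final. Compounds were preincubated with enzyme 15 min at room temperature.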
FEN1 inh-1 = qHTS Assay for the Inhibitors of Human Flap endonuclease 1 (FEN1). P39748. Potency, µM (highest dose often 114 µM), without a hit: at the highest dose activity change, negative = inhibition, usual class: inhibitors. Recombinant FEN1 flap cleavage, fluorescence, 15 min. actives 0.35% (n = 390,000); also: % is scaled to controls: 0 for no effect and ±100 for the full control effect; nearly all actives have a fitted effect of over 65% in size
Target sequence (P39748 whole entry, looked up): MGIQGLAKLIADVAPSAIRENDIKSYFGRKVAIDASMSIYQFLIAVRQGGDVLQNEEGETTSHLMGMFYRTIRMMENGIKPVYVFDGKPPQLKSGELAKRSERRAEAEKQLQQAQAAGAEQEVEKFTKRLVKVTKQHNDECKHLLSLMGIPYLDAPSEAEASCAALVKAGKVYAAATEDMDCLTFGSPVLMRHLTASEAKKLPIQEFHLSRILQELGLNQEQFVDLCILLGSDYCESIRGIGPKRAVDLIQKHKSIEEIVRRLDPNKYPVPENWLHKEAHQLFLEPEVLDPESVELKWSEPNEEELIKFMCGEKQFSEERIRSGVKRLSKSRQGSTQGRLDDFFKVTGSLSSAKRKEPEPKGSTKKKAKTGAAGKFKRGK
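Compounds are tested as a concentration series against 10 nM FEN1; after a 15 min room-temperature preincubation, 50 nM substrate starts cleavage, with plate reads at 0 and 15 min. Normalized responses are fitted by a Hill equation.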
BLM inh-1 = qHTS Assay for Inhibitors of Bloom's syndrome helicase (BLM); RecQ-like DNA helicase BLM (Homo sapiens), P54132; recombinant BLM DNA unwinding, fluorescence dequenching; Potency, µM (series often up to 56.1 µM), without a hit: top-dose activity change, negative = inhibition, actives largely listed as inhibitors; actives 0.2% (n = 350,000); AID 2528, 2010;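 also: plate controls were vehicle for no effect and no enzyme for full effect; nearly all actives have a fitted effect of over 35% in size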
BLM inh-2 = qHTS Confirmation Assay for Inhibitors of Bloom's syndrome helicase (BLM); shares compounds with BLM inh-1; BLM DNA unwinding, fluorescence quenching, biochemical; Potency, µM, without a hit: max response, negative = inhibition, most hits filed as inhibitors; actives 40% (n = 220);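 also: strand separation dequenches TAMRA so unwinding raises red fluorescence; series mostly up to about 69 µM; % is scaled to controls: 0 for no effect and ±100 for the full control effect; nearly all actives have a fitted effect of over 45% in size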
RECQ1 conf = Confirmation qHTS Assay for Inhibitors of RecQ-Like Dna Helicase 1 (RECQ1); shares compounds with RECQ1 inh-1; RECQ1 helicase DNA unwinding, fluorescence; Potency, µM (highest dose often 229 µM), inactives show at the top dose activity change, negative = inhibition, usual class: inhibitors; actives 28% (n = 610); AID 2708, 2010; also: % is scaled to controls: 0 for no effect and ±100 for the full control effect; nearly all actives have a fitted effect of over 45% in size
ADP FP counter = Counterscreen for RECQ1 Inhibitors: ADP Fluorescence Polarization Displacement Assay. Potency, µM (series often up to 228 µM), without a hit: top-dose activity change, negative = inhibition, usual class: inhibitors. AID 2711, 2010. actives 27% (n = 530). shares compounds with RECQ1 inh-1. ADP fluorescence polarization displacement counterscreen; also: % is scaled to controls: 0 for no effect and ±100 for the full control effect; nearly all actives have a fitted effect of over 45% in size
RECQ1 inh-2 = Confirmation qHTS Assay for Inhibitors of RecQ-Like Dna Helicase 1 (RECQ1) - Round 2 Cherry Picks. shares compounds with RECQ1 inh-1. recombinant RECQ1 DNA unwinding, red fluorescence. Potency, µM (titrated, usually from 119 µM), inactives show at the top dose activity, negative = inhibition, actives largely listed as inhibitors. actives 15% (n = 1,100); also: % is scaled to controls: 0 for no effect and ±100 for the full control effect; nearly all actives have a fitted effect of over 50% in size
FEN1 inh-2 = qHTS Assay for the Inhibitors of FEN1: Confirmatory Assay for Cherry-picked Compounds; Potency, µM, most hits filed as inhibitors; actives 79% (n = 880); shares compounds with FEN1 inh-1; FEN1 flap cleavage, TAMRA/BHQ2 fluorogenic DNA substrate; also: nearly all actives have a fitted effect of over 60% in size
Active calls of the source: *; i = inactive; ? = inconclusive; . = no result given; [ ] = another dose, or the depositor's remark. Rows were chosen to be rich in hits. Some 0.87% of all compounds tested hit in one or more screens of this group. Calls follow the shape of the dose curve; as a rule, active = well fitted curve in the direction sought with a large enough effect; inconclusive = small, poorly fitted or top-dose-only effect, or another doubt; inactive = no such curve, though single readings can be large; an effect the other way counts as inactive or inconclusive. Potency is read from the fitted curve at half-maximal effect.

SMILES	APE1 inh	RECQ1 inh-1	WRN helicase inh	FEN1 inh-1	BLM inh-1	BLM inh-2	others
Cc1ccc(-c2noc(-c3nnn(CC(=O)Nc4cccc(C(F)(F)F)c4)c3N)n2)cc1	.	.	.	2%	-11%	.
N=C1/C(=C\c2coc3ccc(O)cc3c2=O)C(=O)N=C2SC=CN12	2%	25µM*	56µM*	50µM*	-28%	.	RECQ1 inh-2=56µM*;FEN1 inh-2=?
CCCN1C(=O)C(Cc2nc3ccccc3c(=O)n2CC)c2cc(Br)ccc21 (centres undefined)	.	.	.	7%	-3%	.
CCCOc1cccc(C(=O)N(Cc2sccc2C)C2CCS(=O)(=O)C2)c1 (centres undefined)	.	.	.	11%	0%	.
Cc1ccc(N2CC(NC(=O)c3ccc(S(=O)(=O)N4CCCC4)cc3)CC2=O)cc1 (centres undefined)	.	.	.	5%	-1%	.
CCN(CC)C(=O)c1sc(N)c(C#N)c1C	-1%	-13%	-11%	6%	0%	.
Cc1ccc(SCc2cc(=O)c3c(=O)n(-c4ccccc4)[nH]c3[nH]2)cc1	?	?	?	-9%	16µM*	5%	RECQ1 inh-2=-7%
CC1(C)C(=O)NC2=C1C(=O)C(=O)c1ccccc12	?	8.9µM*	.	.	2.5µM*	5.1µM*	RECQ1 conf=0.5µM*;ADP FP counter=8.9µM*
Cc1cnc(CNc2nc(-c3ccc(N(C)C)cc3)nc3ccccc23)cn1	-4%	?	.	.	28µM*	20µM*	RECQ1 inh-2=?
CCOc1ccc(N(CC)S(=O)(=O)N2CCCC(C(=O)NCc3ccccc3OCC)C2)cc1 (centres undefined)	.	.	.	3%	-7%	.
Cc1cc(C)nc(N2C(=O)CC(Cc3ccc(Cl)cc3)C2=O)n1 (centres undefined)	-3%	i	8%	1%	-2%	.
COn1c(SCc2ccccc2)nc2ccccc2c1=O	-4%	-22%	-5%	-9%	-5%	.
NC(Cc1cc(I)c(Oc2ccc(O)c(I)c2)c(I)c1)C(=O)O (centres undefined)	?	i	.	.	3%	.
CCN(C(=O)CSc1nc2ccccc2c2nc(CCn3c(C)nc4ccccc43)nn12)c1cccc(C)c1	.	.	.	1%	-3%	.
O=C(O)c1cc(-c2ccc(/C=C3/SC(=S)N(Cc4ccccc4)C3=O)o2)ccc1Cl	?	6.3µM*	?	-15%	-8%	.	RECQ1 conf=?
Oc1ccc(Nc2nc(NCC3CCCO3)c3ccccc3n2)cc1 (centres undefined)	-7%	14µM*	35µM*	?	16µM*	14µM*	RECQ1 conf=25µM*;ADP FP counter=?;RECQ1 inh-2=40µM*
O=C1C=CC(=O)N1c1ccc(Nc2ccccc2)cc1	.	.	?	2%	.	.
O=C1C(N2CCOCC2)=C(n2nnc3ccccc32)C(=O)c2ccccc21	-2%	-19%	-1%	-12%	35µM*	?
CCOC(=O)c1ccc(NC(=S)N2CCSC2c2ccc(OC)cc2)cc1 (centres undefined)	5%	-16%	4%	5%	-4%	.
Nc1ccc2nc(-c3cc(Cl)c(N)c(Cl)c3)[nH]c2c1	7%	2%	?	50µM*	14µM*	?	FEN1 inh-2=?
Cc1ccc(C2CC(=O)Oc3cc(O)ccc32)cc1 (centres undefined)	-8%[120 µM]	66%[126 µM]	14%	14%	6%[120 µM]	.
Cc1cc(-c2ccco2)c(C#N)c2nc3ccccc3n12	-2%	i	-35%	?	2.5µM*	?
NC(=O)CC1Nc2cccc3cccc(c23)NC1=O (centres undefined)	5%	-4%	-28%	-10%	2.8µM*	-9%
O=C(CSc1nc2scc(-c3ccco3)c2c(=O)n1-c1ccccc1)NCC1CCCO1 (centres undefined)	?	?	-23%	1%	14µM*	?	RECQ1 inh-2=?
CCOc1ccc(C(=O)Nc2ccc3nc(Nc4cccc(C(F)(F)F)c4)cc(C)c3c2)cc1OCC	.	.	.	-3%	-1%	.
SMILES	APE1 inh	RECQ1 inh-1	WRN helicase inh	FEN1 inh-1	BLM inh-1	BLM inh-2	others
C=CCn1c(SCC(=O)NCC2CCCO2)nc2scc(-c3ccco3)c2c1=O (centres undefined)	?	?	-1%[11.6 µM]	-15%	-23%	.	RECQ1 inh-2=?
CN(C)c1ccc(C=C2SC(=S)NC2=O)cc1	.	.	?	-34%	.	.	FEN1 inh-2=?
O=C(Cc1cccs1)Nc1ccc(S(=O)(=O)N2CCCC2)cc1	-2%	26%	?	-17%	18µM*	?
C=C(c1ccc(C(=O)O)cc1)c1cc2c(cc1C)C(C)(C)CCC2(C)C	.	.	.	.	?	68µM*	RECQ1 conf=?
O=C(N/N=C/c1ccc(F)cc1)c1cc(-c2ccco2)nc2ccccc12	4.5µM*	10µM*	40µM*	79µM*	8.9µM*	18µM*	RECQ1 conf=40µM*;ADP FP counter=?
O=C(O)C1Nc2c(O)cc(Cl)c([N+](=O)[O-])c2C2C=CCC12 (centres undefined)	2.5µM*	1.8µM*	5µM*	?	1.8µM*	.	RECQ1 inh-2=?;FEN1 inh-2=24*
Cc1nc2c(ccc3nc(NC(=O)c4ccc5c(c4)OCCO5)sc32)s1	-3%	20µM*	?	?	-24%	30µM*	ADP FP counter=44%[91.9 µM];RECQ1 inh-2=45µM*
